Source: PubChem BioAssay (National Center for Advancing Translational Sciences (NCATS))
Hits are enriched below; roughly 4.6% of the tested compounds scored in any of these assays.
TexasRed fluor: alters Texas Red total fluorescence, flagging assay interference | TRb/SRC2 Texas Red total fluorescence interference | Potency, µM (doses to about 106 µM), inactives show top-dose fluorescence change, negative = quenching | 280,000 tested, 0.29% active | AID 1479; active = well fitted curve in either direction with a large enough effect; inconclusive = small, poorly fitted or top-dose-only effect; also: potency is read from the fitted curve at half-maximal effect
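Flags fluorescent or light-absorbing compounds by total fluorescence, S + 2P, at 555 nm excitation and 632 nm emission. Mixture: 20 nM Texas Red SRC2 peptide, 0.6 uM human TRb LBD, 1 uM T3, 5% DMSO; compound exposure 5 h at ambient temperature.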
Tau fluor cs: counter-screen for tau fibril formation inhibitors; tau K18 P301L Alexa594 fluorescence, heparin fibrillization; Potency, µM (doses to about 57.7 µM), for inactives: at the top dose activity change, negative = decrease; 280,000 tested, 0.93% active; also: potency is read from the fitted curve at half-maximal effect; nearly all actives have a fitted effect of over 55% in size
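Human tau K18 P301L (15 uM unlabeled, 0.24 uM Alexa 594-labeled) in 100 mM sodium acetate pH 7 with 20 uM heparin, 6 hr at 37 C. ThT 30 uM added, 1 hr ambient; Alexa 594 FP and total fluorescence read at 555/632 nm.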
Tau fibril FP: blocks human tau fibril formation measured by polarization | K18 P301L tau heparin fibrillization, Alexa594 FP, 6 h | Potency, µM (highest dose often 57.7 µM), for inactives: at the top dose activity, negative = inhibition, actives largely listed as inhibitors | 280,000 tested, 0.39% active | AID 1468; also: potency is read from the fitted curve at half-maximal effect; nearly all actives have a fitted effect of over 55% in size
Target sequence (P10636 561-689 P618L limits assumed): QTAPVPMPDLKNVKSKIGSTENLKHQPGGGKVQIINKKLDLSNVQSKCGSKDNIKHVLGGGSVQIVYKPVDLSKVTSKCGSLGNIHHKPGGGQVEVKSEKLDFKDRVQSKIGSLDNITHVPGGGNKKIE
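Compound effects on tau fibrillization are measured by Alexa 594 fluorescence polarization (ex 555, em 632 nm). K18 P301L tau is used at 15 uM with 0.24 uM labeled tracer, and 20 uM heparin induces aggregation over 6 hr at 37 C.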
Tau fibril ThT: inhibitors of human tau fibril formation, thioflavin T binding. recombinant tau K18 P301L, heparin-induced fibrillization, ThT fluorescence. Potency, µM (highest dose often 57.4 µM), without a hit: at the highest dose activity, negative = inhibition, hits mostly inhibitors. 270,000 tested, 2.1% active. AID 1460; also: potency is read from the fitted curve at half-maximal effect; nearly all actives have a fitted effect of over 55% in size
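Fibril formation assay: tau K18 P301L at 15 uM with trace Alexa 594 label, heparin inducer 20 uM, pH 7 sodium acetate buffer, 37 C for 6 hr; endpoint ThT signal.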
PNC assembly inh: perinucleolar compartment assembly inhibition; PC3M PTB-GFP, PNC prevalence imaging, 16 h; stronger effect = lower value; activity change (PNC), negative = inhibition, % at 10 µM; 140,000 tested, 3.1% active; AID 2417;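 active = readout at or below -70, meaning at least 70% loss of cells showing the perinucleolar compartment, a nuclear body marking cancer cells; inconclusive = readout between -30 and a set limit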;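 also: plate controls were DMSO wells for no effect and camptothecin positive control wells for full effect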
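Compounds are pinned in duplicate onto adhered PC3M cells stably expressing GFP-tagged PTB and incubated 16 h at 37 C. Cells are then fixed, nuclei stained with Hoechst, and PNC-positive cells counted.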
TRb-SRC2 inh: disrupts binding of human TR beta to SRC2; AID 1469; P10828; 280,000 tested, 0.065% active; TRbeta-SRC2 peptide binding, fluorescence polarization; receptor liganded with 1 µM T3; Potency, µM (top dose mostly 106 µM), for the others: top-dose activity change, negative = inhibition, hits mostly inhibitors;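 also: potency is read from the fitted curve at half-maximal effect; plate controls were bound peptide for no effect and peptide without receptor for full effect; nearly all actives have a fitted effect of over 50% in size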
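Quantitative HTS by FP: 0.6 uM TRb LBD, 20 nM labeled SRC2 20-mer, 1 uM T3, 5% DMSO; 5 hr ambient incubation; % activity per concentration and potencies from concentration series.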
* hit, by the source's call; u = inconclusive; x = no result given; ! = a repeat was not active; [ ] = another dose, or the depositor's remark. Unless noted, calls follow the shape of the dose curve; as a rule, active = well fitted curve in the direction sought with a large enough effect; inconclusive = small, poorly fitted or top-dose-only effect, or another doubt; inactive = no such curve, though single readings can be large; an effect the other way counts as inactive or inconclusive. Unless noted, % is scaled to controls: 0 for no effect and ±100 for the full control effect.

SMILES	TexasRed fluor	Tau fluor cs	Tau fibril FP	Tau fibril ThT	PNC assembly inh	TRb-SRC2 inh
Oc1ccccc1-c1nc2c3ccccc3c3ccccc3c2[nH]1	-4%	10µM*[quencher]	-5%	u	x	2%
CCOC(=O)C1=C(C)N(c2ccc(OCC)cc2)C(=O)/C1=C\c1ccco1	-1%	-22%	u	14µM*	x	0%
COc1ccc(O)c(/C=N/N=C2/C(=O)Nc3ccccc32)c1	-3%	-12%	2%	u	x	-5%
Cc1cc(Cl)c(S(=O)(=O)NCc2ccccc2)cc1OCC(N)=O	0%	-4%	4%	-10%	-113*	-1%
O=c1c(-c2cc(-c3ccc(Cl)cc3)nc3c2COc2ccccc2-3)coc2ccccc12	-3%	-4%	u	3%	x	1%
COc1ccc(/C=C/C(=O)O)cc1	45µM*![fluorescent]	6%	3%	6%	x	25µM*!
O=C(CC1(C(F)(F)F)OCCO1)Nc1ccc2c(c1)OCO2	-4%	9%	5%	3%	-1	1%
CCN1C(=O)[C@@H]2[C@H]3C(=CC[C@@H]2C1=O)C1(OCCCO1)[C@H]1O[C@@H]1[C@H]3O	0%[11.2 µM]	u	u	2.8µM*	x	0%[11.2 µM]
Cc1nc(C)n(CC(O)COc2ccc3c(c2)CCC3)n1 (stereo not drawn)	-1%	5%	6%	-7%	u	-15%
CSc1nncc(/C(C)=N\Nc2ccccc2)n1	1%	-8%	-3%	2.8µM*	-26	-1%
COc1ccc(CC(=O)NNC2=Nc3cccc4cccc2c34)cc1OC	-1%	u	u	x	x	-12%
CC(C)(C)c1nn2cnnc2n(/N=C/c2cccc3ccccc23)c1=O	5%	-3%	3%	-3%	2	0%
CCOc1ccc(Br)cc1C1C(C(=O)OC)=C(C)NC2=C1C(=O)c1ccccc12 (stereo not drawn)	-4%	7.9µM*[quencher]	1%	10µM*	x	6%
O=C(CCSc1nc(-c2ccco2)cc(C(F)(F)F)n1)NCCN1CCOCC1	-1%	-11%	-2%	-11%	x	-1%
COc1ccc(/C=C2\SC(=O)NC2=S)cc1OC	-6%	-27%	u	8.9µM*	-14	-3%
CC(=O)Nc1cccc(NC(=O)c2cc3ccccc3o2)c1	-2%	-16%	-8%	-18%	-27	-8%
COC(=O)c1nc(-c2ccccc2)n[nH]1	-1%	-11%	-8%	-15%	u	0%
Fc1ccc(F)c(C2=NNC(=Nc3ccccc3F)SC2)c1	0%	-16%	-7%	-7%	u	-6%
CC1CCN(C(c2ccc(N(C)C)cc2)c2nnnn2C(C)(C)C)CC1 (stereo not drawn)	-1%	u	-4%	10µM*	22	-5%
COc1ccc(Cn2c(SCc3ccc(C)cc3)nc3cc(OC)c(OC)cc3c2=N)cc1Cl	-4%	0%	6%	u	16	0%
N=C1/C(=C\c2ccc(SCc3ccco3)o2)C(=O)N=C2SC=NN12	u	-8%	-7%	6.3µM*	67	-6%
Clc1ccc2c(c1)c1cc(Cl)ccc1n2CN1CCOCC1	0%	u	13µM*	u	47	-21%
O=C(NNC1=NCCN1Cc1ccccc1)c1cccc(C(F)(F)F)c1	-1%	-16%	-10%	-11%	x	1%
CCOc1ccc(N2C(=O)CC(SC(=NC)Nc3ccc(F)cc3)C2=O)cc1 (stereo not drawn)	1%	-24%	1%	-1%	-100*	-3%
